Assay [1] is described as follows: NCI Yeast Anticancer Drug Screen. Data for the rad50 strain (AID 155).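 Note: 0% = growth of vehicle-only cultures of the same strain.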 To be noted: S. cerevisiae rad50 strain growth inhibition, stronger effect = higher value; at 50.0 µM unless noted. In outline: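 DNA repair mutant yeast, compound exposure, growth read-out; inhibition is taken relative to vehicle.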
The nature of assay [2]: NCI Yeast Anticancer Drug Screen. Data for the mec2-1 strain (AID 157). The settings on record: S. cerevisiae mec2-1 strain, stronger effect = higher value; at 50.0 µM unless noted. In outline:
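Mutant yeast (mec2-1) grown with compound; growth inhibition relative to vehicle control reported.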

A short description of assay [3]: NCI Yeast Anticancer Drug Screen. Data for the sgs1 mgt1 strain (AID 161).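 Note: 0% = growth of cultures given vehicle only.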 The settings on record: S. cerevisiae sgs1 mgt1 strain, stronger effect = higher value; at 50.0 µM unless noted. Summed up:
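This yeast growth screen uses a strain with defined DNA-repair lesions; compound-treated growth is compared with vehicle-treated growth.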

A short description of assay [4]: NCI Yeast Anticancer Drug Screen. Data for the cln2 rad14 strain (AID 165).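 Note: 0% = growth equal to vehicle treated cultures.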 The settings on record: S. cerevisiae cln2 rad14 strain, stronger effect = higher value; at 50.0 µM unless noted. Summed up:
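Readout is yeast growth inhibition versus vehicle-treated controls, using a strain with cln2 and rad14 alterations exposed to compound.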

A short description of assay [5]: NCI Yeast Anticancer Drug Screen. Data for the bub3 strain (AID 167). The settings on record: S. cerevisiae bub3 mutant strain, stronger effect = higher value; at 50.0 µM unless noted. In outline:
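In this screen, a yeast mutant lacking normal mitotic checkpoint function is challenged with compound. Relative growth versus vehicle gives the inhibition value.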

Assay [6] in a line: NCI Yeast Anticancer Drug Screen. Data for the mlh1 rad18 strain (AID 175). The settings on record: S. cerevisiae mlh1 rad18 strain growth inhibition, stronger effect = higher value; at 50.0 µM unless noted. In outline: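 Genetically defined yeast (DNA repair-deficient) exposed to compounds; growth inhibition determined relative to vehicle.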

Several values for one entry are separate records, joined by “and”; a condition that tells them apart may be missing. Identical values can stand only once. Compounds without any hit were thinned out: in the full panel of roughly 79,000, 15% have a hit. A number with no mark means an inactive call. Activity calls are given as the source filed them. Cut-off read from the data, not from the text of the source: active = growth inhibition above about 70%; inactive = the rest.

From PubChem BioAssay (NCI) come the findings set out here.

Regarding `O=C(Nc1ccccc1)C12CCC(CC1Br)C2` (centres undefined), the growth inhibition in assay [1] was 4.95%; in assay [2], -9.25%; in assay [3], -9.7%; in assay [4], 7.6%; in assay [5], 1.75%; in assay [6] it was 14.2%.
`OC1COC(OCc2ccccc2)C(O)C1O` (centres undefined): the growth inhibition is -16.4% and -2.85% in assay [1]; -25.7% and -19.6% in assay [2]; -18.1% and -11.5% in assay [3]; -18.2% and -46.3% in assay [4]; 2.25% and 6% in assay [5]; -3.4% and -12.2% in assay [6].
As for `O=c1[nH]c2[nH]c(=S)[nH]c(=O)c2[nH]1`, the growth inhibition was 6.3% in assay [1]; 0.85% in assay [2]; -8.5% in assay [3]; -11.7% in assay [4]; -3.4% in assay [5]; -13.8% in assay [6].
`COc1ccc(/C=C(\C(=O)OCC(C)C)c2ccc(OC)c(OC)c2)cc1OC`: the growth inhibition in assay [1] was 2.6%; in assay [2] it was -17.1%; in assay [3], 8.5%; in assay [4], -6.15%; in assay [5], -7.2%; in assay [6], 16.4%.
Turning to `CN(C)CCCNC(=O)CCNC(=O)c1cc(NC(=O)c2cc(NC(=O)c3cc(NC(=O)CCCNC(=O)c4cc(NC(=O)c5cc(NC(=O)c6nccn6C)cn5C)cn4C)cn3C)cn2C)cn1C`, the growth inhibition in assay [1] is 7.55%; in assay [2] it was -14.8%; in assay [3], -2%; in assay [4], -1.35%; in assay [5], 4%; in assay [6], -25.3%.
Regarding `CC(=O)NC1C(OCc2ccccc2)OC(CO)C(O)C1OCC(=O)NC(C)C(=O)NC(CCC(=O)NCCCCCNc1c2ccccc2nc2cccc([N+](=O)[O-])c12)C(N)=O` (centres undefined), the growth inhibition is 78.8% (active) in assay [1]; 87.3% (active) in assay [2]; 79% (active) in assay [3]; 78.8% (active) in assay [4]; 53.5% in assay [5]; 89% (active) in assay [6].
On to `CC(C)COC(c1ccccc1)c1ccccc1`, for which the growth inhibition is -9.5% in assay [1]; -9.75% in assay [2]; 5.15% in assay [3]; 18.8% in assay [4]; -12.8% in assay [5]; -4.75% in assay [6].
Take `CCn1c2ccccc2c2cc(N=Nc3ccc4c(c3)c3ccccc3n4CC)ccc21`: the growth inhibition was 44.5% in assay [1]; 14.7% in assay [2]; 19.9% in assay [3]; 41.2% in assay [4]; 45.2% in assay [5]; 35.5% in assay [6].
For `CCCN=C(N)C(C)=O`, the growth inhibition was 5.85% in assay [1]; -4.9% in assay [2]; -11.1% in assay [3]; 4.85% in assay [4]; 15.2% in assay [5]; 2.1% in assay [6].
On to `O=[N+]([O-])c1ccc(S(=O)(=O)O)cc1`, for which the growth inhibition in assay [1] is 43.6%; in assay [2] it was 25.1%; in assay [3], 37.5%; in assay [4] it was -22.7%; in assay [5] it was 9.65%; in assay [6], 43.1%.
With `N#Cc1c(O)c(N=Nc2ccc(Cl)cc2)c(=O)n2c1[nH]c1ccccc12`, the growth inhibition in assay [1] was 11.6%; in assay [2] it was 14.2%; in assay [3] it was 21.2%; in assay [4], 28.9%; in assay [5], 10.5%; in assay [6] it was 18.7%.
For `O=C1Nc2cc(Br)ccc2C1=O`, the growth inhibition in assay [1] is 7.5%; in assay [2], 23.1%; in assay [3], 2%; in assay [4] it was 11.8%; in assay [5], 10.4%; in assay [6], 15.2%.
On to `O=C(CNC(=O)C(CSC(c1ccccc1)c1ccccc1)NC(=O)C(CSC(c1ccccc1)(c1ccccc1)c1ccccc1)NC(=O)OCc1ccccc1)OC(c1ccccc1)c1ccccc1` (centres undefined), for which the growth inhibition is 4.15% in assay [1]; 3.1% in assay [2]; -6.25% in assay [3]; -4.25% in assay [4]; -1.85% in assay [5]; 20.7% in assay [6].
In the case of `C=C1CC(C)(COc2ccc3ccc(=O)oc3c2)OC1=O` (centres undefined), the growth inhibition in assay [1] is 24.4%; in assay [2], 15.4%; in assay [3], 49%; in assay [4] it was 37.5%; in assay [5], 17.6%; in assay [6] it was 41%.
Regarding `C=C(C)c1ccc(C(C)C)cc1`, the growth inhibition is -38.5% in assay [1]; -40.1% in assay [2]; -24.6% in assay [3]; 4.55% in assay [4]; -13.6% in assay [5]; -3.25% in assay [6].
For the molecule `Oc1ccc(C(O)CN2CCCC2)cc1O` (centres undefined), the growth inhibition was -15.7% in assay [1]; 10.9% in assay [2]; -0.1% in assay [3]; -36.1% in assay [4]; 2.7% in assay [5]; -15.3% in assay [6].
As to `CCCc1[nH]n(-c2ccccc2)c(=O)c1N=Nc1cccc(C(F)(F)F)c1`, the growth inhibition in assay [1] is -10.7%; in assay [2] it was -1.1%; in assay [3], -7.3%; in assay [4], -12.8%; in assay [5], -5%; in assay [6], -7.95%.
Regarding `O=C(Nc1ccccc1)c1cc(S(=O)(=O)Nc2n[nH]c(=O)[nH]2)c(SSc2cc(Cl)c(C(=O)Nc3ccccc3)cc2S(=O)(=O)Nc2n[nH]c(=O)[nH]2)cc1Cl`, the growth inhibition in assay [1] is 18.8%; in assay [2] it was 22.7%; in assay [3], -8.5%; in assay [4] it was -6.35%; in assay [5], -2.25%; in assay [6], 25.4%.
For `CCOC(C)C(Nc1ccc(C(=O)O)cc1)C(=O)Nc1ccc(C(=O)O)cc1` (centres undefined), the growth inhibition in assay [1] is 9.8%; in assay [2] it was 2%; in assay [3] it was 4.5%; in assay [4], -29.4%; in assay [5] it was -5.6%; in assay [6] it was -10.7%.
